In the library only some 6.2% were active in any assay of this set; here they are far more common.
KB-3-1 tox = KB-3-1 parental cell cytotoxicity; KB-3-1 viability, CellTiter-Glo ATP luminescence, 72 h; Potency, µM (highest dose often 46.1 µM), actives largely listed as cytotoxic; 1.4% of 400,000 active; AID 1347075; also: nearly all actives have a fitted effect of over 60% in size
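KB-3-1 parental drug-naive adenocarcinoma cells in DMEM/10% FBS, incubated 72 h at 37 C with pin-transferred compounds across a concentration series. Viability by CellTiter-Glo luminescence; concentration-response curves fitted after normalization.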
ATXN2 expr inh = reduces ATXN2 reporter expression in HEK-293 cells; HEK-293 ATXN2-luciferase reporter, luminescence, 24 h; Potency, µM (highest dose often 57 µM), actives largely listed as inhibitors; 0.72% of 360,000 active; also: nearly all actives have a fitted effect of over 55% in size
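ATXN2-luciferase reporter cells (luciferase flanked by upstream and downstream ATXN2 gene portions) were treated 24 h at 37 °C with compounds at up to 57 uM. SteadyGlo luminescence gave expression; GF-AFC fluorescence gave viability.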
KB-V1 cytotox = KB-V1 MDR subline cytotoxicity; KB-V1 MDR cells viability, CellTiter-Glo, 72 h; Potency, µM (series often up to 46.1 µM), usual class: cytotoxic; 3.4% of 400,000 active; also: nearly all actives have a fitted effect of over 60% in size
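Following 72 h at 37 degrees C with compound, KB-V1 cell viability was read by CellTiter-Glo luminescence, medium being phenol-red-free DMEM plus 10% FBS; concentration-response parameters came from normalized, curve-fitted qHTS data.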
HT1080 IDH1KD tx = kills HT-1080 cells with IDH1 knockdown; HT-1080 IDH1 knockdown viability, ATP luminescence, 48 h; Potency, µM (titrated, usually from 46.1 µM), hits mostly cytotoxic; AID 686971; 2% of 360,000 active
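% activity derives from luminescence (CellTiter-Glo), normalised to DMSO and no-cell wells. HT-1080-IDH1KD cells, 750/well, had 48 h compound exposure at 37 °C.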
HT1080-NT tox = kills 2HG-producing HT-1080-NT fibrosarcoma cells | HT-1080-NT fibrosarcoma viability, CellTiter-Glo ATP luminescence, 48 h | Potency, µM (top dose mostly 46.1 µM), most hits filed as cytotoxic | 1.6% of 360,000 active | AID 686970;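 also: NT is the 2HG producing partner of a matched IDH1 knockdown line; nearly all actives have a fitted effect of over 55% in size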
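HT-1080-NT fibrosarcoma cells (2HG-overproducing), 750 cells/well in RPMI with 5% FBS, dosed after 2 h and incubated 48 h at 37C. CellTiter-Glo luminescence normalized to DMSO and no-cell wells; concentration-response curves fitted and classed.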
S2 tox = viability counter-screen for ATXN expression inhibitors; S2 cells (HEK-293 line with an ATXN2-luciferase reporter) viability, CellTiter-Fluor protease fluorescence, 24 h; Potency, µM (series often up to 56.7 µM), hits mostly cytotoxic; 0.49% of 400,000 active; also: nearly all actives have a fitted effect of over 40% in size
Hits are given with their value; – = inactive; ? = inconclusive; · = no result shown; ! = a repeat was not active; [ ] = remark or other dose. Calls follow the shape of the dose curve; as a rule, active = well fitted curve in the direction sought with a large enough effect; inconclusive = small, poorly fitted or top-dose-only effect, or another doubt; inactive = no such curve, though single readings can be large; an effect the other way counts as inactive or inconclusive.

SMILES | KB-3-1 tox | ATXN2 expr inh | KB-V1 cytotox | HT1080 IDH1KD tx | HT1080-NT tox | S2 tox
NCCCC[C@H](NC(=O)[C@@H]1CCCN1C(=O)[C@@H]1CSSC[C@H](N)C(=O)N[C@@H](Cc2ccc(O)cc2)C(=O)N[C@@H](Cc2ccccc2)C(=O)N[C@@H](CCC(N)=O)C(=O)N[C@@H](CC(N)=O)C(=O)N1)C(=O)NCC(N)=O | · | · | · | · | · | –
COc1ccccc1Cc1c(-c2cccc(Cl)c2)nc2ccc(Br)cn12 | – | – | – | – | – | –
COc1cc(-c2ccc(Cl)cn2)cc2c1OCCN(S(=O)(=O)C[C@]13CC[C@H](CC1=O)C3(C)C)C2 | · | · | · | · | · | –
CCOCCc1nnc(NC(=O)C(=O)c2cc(C)n(-c3ccc(Cl)cc3)c2C)s1 | – | – | – | · | · | –
O=C(c1ccc2ccccc2c1)N1CCN(Cc2ccccc2)CC1 | – | – | – | – | – | –
COc1ccc(-c2nnc(SCCC(=O)O)n2-c2ccccc2)cc1 | 18.4µM | – | – | – | – | ?
O=C(NC1CCCCC1)NS(=O)(=O)c1ccc2c(c1)CCC2 | – | – | – | – | – | –
CN1CCc2c(OCC(=O)N3N=C(c4cccs4)CC3c3ccc(F)cc3)cccc2C1=O (stereo not drawn) | ? | – | – | ? | 23µM | –
Cc1ccc(-n2ncc(C(=O)NCC3CCN(C4CCCC4)C3)c2C2CCN(C(=O)OC(C)(C)C)CC2)cc1 (stereo not drawn) | ? | ? | – | ? | 23.1µM | –
NC1=NC(=Nc2ccc(Cl)cc2)c2ccccc21 | – | –[11.3 µM] | – | ? | – | –
COc1cc(C2CC(c3cccs3)=NN2C(=O)CCl)ccc1OC(F)F (stereo not drawn) | ? | ? | 15µM | 2.6µM | 1.6µM | ·
COc1ccc(/C=N/n2c(-c3ccco3)nc3ccccc3c2=O)cc1 | – | – | – | – | – | –
COC(=O)[C@]12CCCCC=C1N(Cc1ccco1)C(=O)[C@H](CC(=O)NCc1cccc(C(F)(F)F)c1)C2 | – | – | – | – | – | –
C#CCN(C[C@@H]1[C@@H](OC(=O)NCc2ccccc2F)[C@@H](OC(=O)NCc2ccccc2F)Cn2c(=O)n(CCCCCC)c(=O)n21)S(=O)(=O)c1ccc(C)cc1 | – | – | – | – | – | ?
NS(=O)(=O)c1ccc(NC(=O)/C=C/c2ccc3c(c2)OCO3)cc1 | 2.3µM | – | – | 0.73µM | 7.3µM | ?
COc1ccc(-n2nc(C(=O)NCC(=O)N3CCN(c4cccc(Cl)c4)CC3)c3ccccc3c2=O)c(OC)c1 | – | – | 12µM | – | – | –
O=C(c1ccccc1)c1ccc(OCC(O)CNCc2ccc(F)cc2)cc1 (stereo not drawn) | – | – | 23.1µM | 20.6µM | ? | ·
Cc1ccc2cccc(NC(=S)NC(=O)c3ccccc3)c2n1 | – | – | ? | – | – | –
Cc1cc(C(=O)OCC(=O)NCc2ccco2)c(C)n1-c1ccc(F)cc1 | ? | – | 1.3µM | ? | ? | –
COc1cc(CC(=O)NCc2ccc3c(c2)OCO3)cc(OC)c1OC | ? | – | – | – | – | –
CCc1ccccc1N1CC(c2nc3ccccc3n2Cc2cccc(C)c2)CC1=O (stereo not drawn) | – | ? | – | · | · | ?
COc1ccc(OCC(O)CN2CCC(CN3C(=O)c4cccc5cccc(c45)C3=O)CC2)cc1 (stereo not drawn) | – | ? | – | ? | 23µM | ?
c1ccc(C2=NNC(=NC3CC3)SC2)cc1 | ? | ? | – | 18µM | ? | –
CC12c3ccccc3C(c3ccccc31)C1C(=O)N(c3ccncc3)C(=O)C12 (stereo not drawn) | – | – | – | – | – | –
COc1cccc(NC(=O)C(=O)NCC(c2ccc3c(c2)OCO3)N2CCOCC2)c1 (stereo not drawn) | – | – | – | · | · | –
SMILES | KB-3-1 tox | ATXN2 expr inh | KB-V1 cytotox | HT1080 IDH1KD tx | HT1080-NT tox | S2 tox
Cn1c(=O)c2c(nc(Br)n2Cc2ccc3ccccc3c2)n(C)c1=O | 7.31µM | – | 2.59µM | – | ? | –
CN(CC(=O)Nc1ccccc1C(F)(F)F)C(=O)COc1ccccc1Cc1ccccc1 | – | – | 8.2µM | – | – | –
COc1ccccc1CNC(=O)Cn1ncc2c(=O)oc3ccc(C)cc3c21 | – | · | – | · | · | ·
Cc1ccc(CN2CCc3nnc(C(NS(C)(=O)=O)C(C)C)n3CC2)cc1C (stereo not drawn) | · | · | · | · | · | –
CCN(CC)c1nc(N)c2c(N)nc3c(c2c1C#N)CC(c1ccccc1)O3 (stereo not drawn) | – | – | 21µM | ? | – | –
Cc1ccc(N(CC(=O)Nc2ccc(F)c(Cl)c2)S(=O)(=O)c2c(C)noc2C)cc1 | ? | – | 18µM | ? | ? | –
CCS(=O)(=O)N1Cc2ccccc2CC1C(=O)Nc1nc2ccc(C)cc2s1 (stereo not drawn) | ? | – | 7.3µM | – | ? | –
CCCCN(CCCC)S(=O)(=O)c1ccc2oc(C(=O)N3CCOCC3)c(C)c2c1 | – | – | 4.6µM | – | – | –
COc1ccc(O)c(-c2cc(-c3ccc(F)cc3)n[nH]2)c1 | – | – | – | 23µM | ? | –
O=c1c2sc3ccccc3c2n(Cc2ccccc2F)c(=O)n1CCc1ccccc1 | – | – | – | · | · | –
NCCCNc1ccc(Br)cn1 | · | · | · | – | – | ·
COc1ccc(CNC(=O)CSc2nnc3c(n2)[nH]c2ccc(C)cc23)cc1 | – | – | – | – | – | –
COCCNC(=O)/C(C#N)=C/c1ccc(-c2ccc(S(=O)(=O)N3CCOCC3)cc2)o1 | – | – | – | – | – | –
O=C1CC(N2CCN(C/C=C/c3ccccc3)CC2)C(=O)N1CCc1ccccc1 (stereo not drawn) | – | ? | 11.6µM | – | ? | –
O=C(N/N=C/c1cccc(F)c1)NC1CCCCC1 | – | – | – | – | – | –
Cc1cccc(C)c1OCCNC(=O)C(=O)NCc1ccco1 | 1.46µM | – | ? | 2.59µM | 1.64µM | –
COCC(=O)Nc1cc(C(=O)N2CCN(c3ccccc3)C(=O)C2)cc2nc(-c3ccccc3)n(C)c12 | · | · | · | · | · | –
CN(CC(=O)Nc1ccccc1C(F)(F)F)C(=O)c1ccc(N2C(=O)CCC2=O)cc1 | – | – | – | – | – | –
COc1ccc(NC(=O)CSc2ccccn2)cc1OC | – | – | – | – | – | –
O=C1CC(c2ccc(O)cc2)Oc2cc(O)cc(O)c21 (stereo not drawn) | – | – | – | – | – | –
C=CCC[C@H](Cc1ccc(F)cc1)C(=O)OC[C@H](Cc1c[nH]c2ccccc12)NC(=O)[C@@H](CC=C)CC(=O)N[C@H](CO)Cc1ccccc1 | ? | – | – | 18µM | 21µM | ?
CC(C)(C)C(=O)NCCCc1nc2ccccc2n1CCCOc1ccc(Cl)cc1 | ? | – | 16µM | ? | ? | –
O=C1c2ccccc2C(=O)N1CCc1csc(-c2ccc(F)cc2)n1 | – | – | ? | – | – | –
NC(=S)N/N=C/c1cccc(O)c1O | ? | – | – | – | – | –
COc1ccc(/C=N/NC(=O)c2cccc(NC(=O)c3ccccc3Cl)c2)cc1OC | – | – | – | – | – | –
Cc1cccc(N(C)C(=O)CN(C)S(=O)(=O)c2ccc3c(c2)c(=O)n(C)c(=O)n3C)c1 | – | – | – | – | – | –
